Assay [1] can be described thus: APR_HepG2_CellCycleArrest_24hr: Apredica 24-hour HepG2 Assay for Cell Cycle Arrest (AID 2282905).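 Also: cell cycle arrest scored as ratio of 2N to 4N nuclear DNA content.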 The note with it: imaging, actives raise or lower the signal. The gist of the method:
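Step one: dose HepG2 with test compounds, 0.39–200 uM, 0.5% DMSO, 24 hr. Step two: fix, permeabilize, stain nuclei with Hoechst 33342. Step three: image six fields per well at 20x, quantify DNA content, fit bidirectionally relative to DMSO.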

Assay [2] in a line: APR_HepG2_StressKinase_1hr: Apredica 1-hour HepG2 Assay for Stress Kinase (AID 2282906). The note with it: HepG2 stress kinase (phospho-c-Jun) imaging, actives raise or lower the signal. The gist of the method:
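High-content imaging of phospho-c-Jun immunostaining (with Hoechst nuclear identification) after a 1 h exposure of HepG2 cells to 10 concentrations from 0.39 to 200 uM, final DMSO 0.5%. Fitted bidirectionally against DMSO.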

Assay [3] in a line: APR_HepG2_NuclearSize_24hr: Apredica 24-hour HepG2 Assay for Nuclear Size (AID 2282907). The conditions noted are these: high-content imaging, actives raise or lower the signal. In short, it runs like this:
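After fixation and permeabilization, 24-hr-treated HepG2 cells were stained with Hoechst 33342 and imaged on an ArrayScan (20x). Doses spanned 0.39–200 uM in duplicate. Nuclear diameter changes in either direction were fitted relative to 0.5% DMSO controls.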

A short description of assay [4]: APR_HepG2_CellLoss_24hr: Apredica 24-hour HepG2 Assay for Cell Loss (AID 2282908).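 As to AC50: fit in both directions so a hit may be cell loss or gain.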 The conditions noted are these: high-content imaging. In short, it runs like this: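 Duplicate wells received compound at ten concentrations (0.39–200 uM; final DMSO 0.5% v/v). After fixation with formaldehyde, nuclei stained with Hoechst 33342 were imaged at 20x. Loss or gain of cell count was fitted relative to DMSO controls.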

Assay [5] can be described thus: APR_HepG2_MicrotubuleCSK_24hr: Apredica 24-hour HepG2 Assay for Microtubule CSK Stabilty (AID 2282909). The conditions noted are these: HepG2 microtubule cytoskeleton imaging, actives raise or lower the signal. In short, it runs like this:
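Microtubule stability is scored from tubulin immunofluorescence in fixed HepG2 cells imaged at 20x. Cells receive ten compound concentrations up to 200 uM for 24 h; taxol and DMSO serve as positive and negative controls.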

Assay [6] is described as follows: APR_HepG2_MitoticArrest_24hr: Apredica 24-hour HepG2 Assay for Mitotic Arrest (AID 2282910). The note with it: high-content imaging, actives raise or lower the signal. In short, it runs like this: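 Treatment lasted 24 hr in the human HepG2 line at 0.39–200 uM, solvent held at 0.5% DMSO. Fixed cells were stained with Hoechst 33342 and anti-phospho-histone H3, imaged at 20x, and analysed by gain- or loss-of-signal fitting against DMSO.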

Assay [7] in a line: APR_HepG2_MitoMembPot_24hr: Apredica 24-hour HepG2 Assay for Mitochondrial Membrane Potential (AID 2282911). The note with it: imaging, actives raise or lower the signal. In short, it runs like this: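 Cells are dosed for 24 hr across 0.39 to 200 uM with solvent held at 0.5% DMSO. They are then stained with 250 nM MitoTracker Red CMXRos for 30 min, fixed in 3.7% formaldehyde and imaged.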

A short description of assay [8]: APR_HepG2_MitoMass_24hr: Apredica 24-hour HepG2 Assay for Mitochondrial Mass (AID 2282912). The note with it: high-content imaging, actives raise or lower the signal. The gist of the method:
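Readout: fluorescence of MitoTracker Red CMXRos (250 nM, added 30 min pre-fixation) in fixed HepG2 cells imaged by HCS. Exposure lasted 24 hr at 0.39–200 uM; increases and decreases were both fitted relative to DMSO.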

The nature of assay [9]: APR_HepG2_p53Act_24hr: Apredica 24-hour HepG2 Assay for p53 Activation (AID 2282913).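 Also: p53 protein immunofluorescence averaged per cell in HepG2 with Hoechst nuclei.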 The conditions noted are these: high-content imaging, actives raise or lower the signal. The gist of the method: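 Human HepG2 liver cells; 24 hr cpd treatment, 0.39–200 uM, 0.5% DMSO final. Fixed in 3.7% formaldehyde, permeabilized with 0.5% Triton X-100, stained with anti-p53/Cy5 plus Hoechst 33342. Six images per well at 20x; gain or loss vs DMSO.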

Assay [10] can be described thus: APR_HepG2_CellCycleArrest_72hr: Apredica 72-hour HepG2 Assay for Cell Cycle Arrest (AID 2282914). The note with it: high-content imaging, actives raise or lower the signal. In short, it runs like this:
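Read-out is Hoechst-stained nuclear DNA content measured by automated fluorescence imaging (20x, six images per well), fitted in both directions relative to DMSO. Human HepG2 liver cells received 0.39–200 uM compound for 72 hr at 0.5% v/v DMSO.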

The source made the active and inactive calls. The calls were made as follows: active = hit-call score of the fitted dose curve at least 0.9, where 1 is the maximum; inactive = score below 0.9.

Turning to `O=C(O)CCCOc1ccc(Cl)cc1Cl`, the compound was classed as inactive in assay [1], in [2], in assay [3], in assay [4], in assay [5] and in [6]. Moreover, the outcome in [7], in [8] and in assay [9] was inactive.

Regarding `COC(=O)c1ccccc1S(=O)(=O)NC(=O)N(C)c1nc(C)nc(OC)n1`, the compound was called inactive in assay [1], in assay [2], in assay [3], in assay [4], in assay [5] and in [6]. The call in assay [7], in assay [8] and in [9] was inactive.

The AC50 is the midpoint of the concentration-response curve, whichever way the signal moves. Regarding `O=[N+]([O-])c1c(Cl)c(Cl)c(Cl)c(Cl)c1Cl`, the compound was called inactive in assay [1], in [2], in assay [3], in [4], in [5] and in [6]. For the same compound, the compound was classed as inactive in assay [7], in assay [8] and in assay [9]. In addition, the AC50 in [10] was 81.9 µM (active).

With `CCOc1nc(NC)nc(NC(=O)NS(=O)(=O)c2ccccc2C(=O)OC)n1`, the compound was classed as inactive in [1], in assay [2], in assay [3], in assay [4], in [5] and in [6]. Besides, the result in [7], in assay [8] and in assay [9] was inactive.

Take `CCC(C)(NC(=O)c1cc(Cl)c(C)c(Cl)c1)C(=O)CCl` (stereo unspecified): the concentration at half-maximal activity (AC50) in assay [1] was 12.8 µM (active); in assay [2], 37 µM (active); in assay [4], 32.3 µM (active); in assay [6] it was 8.8 µM (active); in assay [7], 30.1 µM (active). The result in assay [3], in assay [5], in [8] and in assay [9] was inactive.

Take `O=C(O)COc1ccc(Cl)cc1Cl`: the result in assay [1], in assay [2], in assay [3], in assay [4], in [5] and in [6] was inactive. Besides, the compound was classed as inactive in [7], in assay [8], in assay [9] and in assay [10].

As to `CC1(c2ccc(Oc3ccccc3)cc2)OC(=O)N(Nc2ccccc2)C1=O` (stereo unspecified), the outcome in [1], in assay [2], in [3], in assay [8] and in [9] was inactive. Besides, the AC50 in [4] is 120 µM (active); in assay [5] it was 88.5 µM (active); in assay [6], 98.3 µM (active); in assay [7], 6.77 µM (active).

On to `Cc1cc(C)nc(NC(=O)NS(=O)(=O)c2ccccc2C(=O)OC2COC2)n1`, for which the call in [1], in assay [2], in [3], in assay [4], in [5] and in assay [6] was inactive. In addition, the outcome in assay [7], in assay [8] and in [9] was inactive.

For the compound `CNC(=O)Oc1ccccc1OC(C)C`, the result in [1], in [2], in assay [3], in assay [4], in assay [5] and in assay [6] was inactive. The compound was classed as inactive in assay [7], in assay [8], in assay [9] and in assay [10].

Regarding `O=S1OCC2C(CO1)C1(Cl)C(Cl)=C(Cl)C2(Cl)C1(Cl)Cl` (stereo unspecified), the result in assay [1], in assay [3], in assay [4], in [5], in [6] and in assay [7] was inactive. For the same compound, the call in assay [8] and in assay [9] was inactive. Moreover, the concentration at half-maximal activity (AC50) in assay [2] is 94.4 µM (active).

For `CCCN(CCC)c1c([N+](=O)[O-])cc(C(F)(F)F)cc1[N+](=O)[O-]`, the call in assay [1], in [2], in assay [3], in [4], in assay [5] and in assay [6] was inactive. Further, the outcome in assay [8] and in [10] was inactive. Besides, in [7], the AC50 was 118 µM (active).

`CCS(=O)(=O)c1cccnc1S(=O)(=O)NC(=O)Nc1nc(OC)cc(OC)n1`: the compound was called inactive in assay [1], in assay [2], in assay [3], in assay [4], in assay [5] and in assay [6]. Further, the outcome in assay [7], in assay [8] and in assay [9] was inactive.

For the compound `CC[C@H](C)[C@H]1O[C@]2(C=C[C@@H]1C)C[C@@H]1C[C@@H](C/C=C(\C)[C@@H](O[C@H]3C[C@H](OC)[C@@H](O[C@H]4C[C@H](OC)[C@@H](O)[C@H](C)O4)[C@H](C)O3)[C@@H](C)/C=C/C=C3\CO[C@@H]4[C@H](O)C(C)=C[C@@H](C(=O)O1)[C@]34O)O2` (tested in a mixture with another compound), the half-maximal activity concentration (AC50) in assay [1] was 12.7 µM (active); in assay [2], 22.3 µM (active); in assay [4], 12.2 µM (active); in assay [5], 120 µM (active); in assay [6], 111 µM (active); in assay [8] it was 114 µM (active). The AC50 in [10] was 21.6 µM (active). Further, the outcome in [3], in assay [7] and in assay [9] was inactive.

Turning to `CNC(=O)Oc1cccc(N=CN(C)C)c1`, the call in [1], in assay [2], in assay [3], in assay [5], in assay [6] and in assay [7] was inactive. For the same compound, the compound was classed as inactive in assay [8] and in assay [9]. The AC50 in assay [4] is 78.6 µM (active); in assay [10], 64.1 µM (active).

The values above are taken from PubChem BioAssay (EPA / NIEHS).
